Compounds with a hit are over-represented: about 21% of the library has one in this group of screens.
SARS PLP yeast – qHTS of Yeast-based Assay for SARS-CoV PLP; S. cerevisiae expressing SARS-CoV PLpro, growth rescue; Potency, µM (top dose mostly 32.9 µM), actives largely listed as activators; 330,000 tested, 0.19% active; AID 485353, 2010; further: nearly all actives have a fitted effect of over 55% in size
CHX counter – Cycloheximide Counterscreen for Small Molecule Inhibitors of Shiga Toxin | max response, % | AID 2314, 2010 | 300,000 tested, 12% active | cell reporter, cycloheximide protein synthesis inhibition counterscreen; in the data active means max response mostly above about 13%, no sharp cut-off; inactive means mostly below about 14%; further: read at 38.3 µM for the half of the compounds with a filed dose
Shiga toxin inh – A qHTS for Small Molecule Inhibitors of Shiga Toxin. AID 2315, 2010. inhibition, % at 38.7 µM. 290,000 tested, 9.2% active. Vero cells, Shiga toxin protein synthesis inhibition reporter; in the data active means inhibition mostly above about 28%, no sharp cut-off; inactive means mostly below about 43%
NS1 function inh – qHTS Assay for Inhibitors of Influenza NS1 Protein Function. Potency, µM (titrated, usually from 46.1 µM). 270,000 tested, 0.4% active. AID 2326, 2010; further: actives are rising curves; nearly all actives have a fitted effect of over 50% in size
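S. cerevisiae expressing influenza A NS1, grown in glucose, washed, then diluted 1:100 into pH 6.0 -URA galactose medium with 23 nl compound. Growth recovery read as OD600; NS1-free strain serves as control.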
Pf growth 96h – Primary qHTS for delayed death inhibitors of the malarial parasite plastid, 96 hour incubation; Potency, µM (highest dose often 28.7 µM), hits mostly inhibitors; 320,000 tested, 6.9% active; P. falciparum luciferase reporter growth, 96 h; active means well fitted inhibition curve with a large enough effect; inconclusive means small, poorly fitted or top-dose-only effect, or another doubt; inactive means no such curve, though single readings can be large or run the other way
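Delayed-death screen, second-generation endpoint: infected erythrocytes, 2% hematocrit, 0.05% parasitemia final; 96 hours at 37 C, 5% CO2; luciferase detection reagent; luminescence decrease equals reduced growth.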
Pf growth 48h – Primary qHTS for delayed death inhibitors of the malarial parasite plastid, 48 hour incubation | Potency, µM (series often up to 28.7 µM), most hits filed as inhibitors | 310,000 tested, 5.9% active | AID 504832, 2011 | P. falciparum luciferase growth in erythrocytes, 48 h; active means well fitted inhibition curve with a large enough effect; inconclusive means small, poorly fitted or top-dose-only effect, or another doubt; inactive means no such curve, though single readings can be large or run the other way
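Firefly luciferase activity from engineered P. falciparum reports growth; inhibitors lower the luminescent signal. Cultures contained 2% hematocrit erythrocytes at 0.1% final parasitemia.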
Each line names hits and unclear results; the compound was inactive in the other large screens. Unless noted, the call rests on the fitted dose curve.

C/C(=N\Nc1ccccn1)c1ccc(OC(F)F)cc1	Shiga toxin inh 38
Cc1ccc(N2C(=O)CC(n3nc(C)cc3C)C2=O)cc1 (configuration not stated)	Pf growth 96h inconclusive (no result: Pf growth 48h)
CCCCn1nnnc1NCc1ccc(N(CC)CC)cc1	none (no result: Pf growth 96h)
CCOc1ccc(N(C(=O)CNC(=O)c2cccs2)C(C(=O)NCC2CCCO2)c2ccc(OC)c(OC)c2)cc1 (configuration not stated)	Pf growth 48h 9.3µM
CCc1ccc(CN(C)C(=O)C2CCC(=O)N(Cc3ccccn3)C2)cc1 (configuration not stated)	none
CN(C)C(=S)c1ccc2ccccc2n1	Pf growth 48h inconclusive (no result: Pf growth 96h)
N/C(Cc1ccc([N+](=O)[O-])cc1)=N\OC(=O)c1ccc([N+](=O)[O-])cc1	none (no result: Pf growth 48h)
N=c1sccn1CC(=O)Nc1cccc(S(=O)(=O)N2CCCCCC2)c1	Pf growth 96h inconclusive (no result: NS1 function inh)
Cc1cc(C)cc(NC(=O)N(CCC#N)Cc2cccs2)c1	none
CSC1=NSC2=NC(=O)/C(=C\c3ccc(OC(=O)c4ccco4)cc3)C(=N)N12	CHX counter 19.2, Shiga toxin inh 33.7
O=S(=O)(NCc1ccccc1)c1cccc(S(=O)(=O)N2CCOCC2)c1	Pf growth 96h 0.059µM (no result: Pf growth 48h)
O=C(CC1C(=O)NCCN1Cc1cccc(F)c1F)NCCCC1CCCC1 (configuration not stated)	Pf growth 96h inconclusive
CCCCCCc1c(C)nc(-n2[nH]c(C)c(CCO)c2=O)[nH]c1=O	Pf growth 96h 9.3µM, Pf growth 48h inconclusive
COc1ccc(/C=N/NC(=O)c2ccc3c(c2)OCO3)cc1	CHX counter 26.8, Shiga toxin inh 102.4
C/C(=N\NC(=O)C1CC1)c1ccc(N2CCOCC2)cc1	none (no result: NS1 function inh)
Cc1ccc(NC(=O)C[n+]2cc(-c3ccccc3)n3c2CCC3)c(C)c1	Pf growth 96h 5.22µM, Pf growth 48h inconclusive
CC(C)(C)c1ccc(Oc2cccc(C3CC(=O)C(C4NCCc5ccccc54)C(=O)C3n3cncn3)c2)cc1 (configuration not stated)	Pf growth 48h 1.2µM
O=C(CSc1nc2ncccc2[nH]1)c1ccc2c(c1)OCO2	CHX counter 39, Shiga toxin inh 43
CC[C@@]12C(=O)N(c3ccc(OC)cc3)C(=O)N1[C@H](c1ccc(Cl)cc1)[C@@H]1C(=O)N(C3CCCCC3)C(=O)[C@@H]12	Pf growth 96h inconclusive, Pf growth 48h inconclusive
CCc1nnc(NC(=O)c2nc(S(=O)(=O)Cc3ccccc3)ncc2Cl)s1	CHX counter 75, Shiga toxin inh 114, NS1 function inh inconclusive
O=C(NCc1ccccc1)C(c1ccc(F)cc1)N(Cc1ccc2c(c1)OCO2)C(=O)Cn1nnc(-c2cccs2)n1 (configuration not stated)	Pf growth 48h 10µM
CCc1ccccc1NC(=O)CNC(=O)c1n[nH]c(=O)c2ccccc12	none (no result: CHX counter, Shiga toxin inh, NS1 function inh)
O=C(Nc1ccccc1)c1cccc(N2C(=O)C3C4C=CC(C4)C3C2=O)c1 (configuration not stated)	CHX counter 19.0, Pf growth 96h inconclusive
COc1cc(SC)ccc1C(=O)NCCNC(=O)c1nonc1N	none
COc1ccccc1CNc1nc(C)c(C(C)=O)s1	CHX counter 43, Shiga toxin inh 61
Cc1ccc(Cl)cc1N1CCN(C(c2ccc(C#N)cc2)c2nnnn2C2CCCC2)CC1 (configuration not stated)	Pf growth 48h 2.3µM
NC(=O)C1(N2CCCCC2)CCN(c2nc(-c3ccc(Br)cc3)cs2)CC1	Pf growth 96h inconclusive (no result: Pf growth 48h)
CCCCn1nc2cc(C(=O)NC3CCc4ccccc43)ccc2c1OCC (configuration not stated)	Pf growth 96h 8.3µM, Pf growth 48h inconclusive
COc1ccc(-c2oc3c(OC)c(OC)c(OC)c(O)c3c(=O)c2OC)cc1OC	Pf growth 96h 3.3µM, Pf growth 48h inconclusive
O=C(Nc1ccc2nn(-c3ccccc3)nc2c1)c1ccc(Br)o1	CHX counter 13, Shiga toxin inh 74, Pf growth 48h inconclusive
CC(C)c1ccccc1NC(=O)c1cccnc1	none
CCOC(=O)c1cccc2c(=O)c(C(=O)c3ccc(Cl)cc3)c(C(=O)OC)[nH]c12	none

Screening results as filed in PubChem BioAssay.
